# Assay outcomes: PubChem, National Center for Advancing Translational Sciences (NCATS)
# Only some compounds are listed: those with a hit (about 19% of all), similar ones and a draw of the others.
# ELG1 DNA repair – qHTS screen for small molecules that inhibit ELG1-dependent DNA repair in human embryonic kidney (HEK293T) cells expressing luciferase-tagged ELG1; HEK293T ELG1-luciferase reporter, luminescence, 16 h; DNA damage induced by 5-fluorouridine; Potency, µM (top dose mostly 46.1 µM), inactives show at the top dose activity change, negative = inhibition, actives largely listed as inhibitors; AID 504467, 2011; hit rate 2.3% among 330,000; note: potency is the fitted concentration of half-maximal effect; nearly all actives have a fitted effect of over 55% in size
#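 Quantitative HTS, concentration-response format. 2,000 cells/well co-treated with 5-fluorouridine and compound, 16 hr in 5% CO2 at 37 °C; ONE-Glo luminescence read after 30 min.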
# HT1080-NT tox – qHTS for induction of synthetic lethality in tumor cells producing 2HG: qHTS for the HT-1080-NT fibrosarcoma cell line; HT-1080-NT fibrosarcoma viability, CellTiter-Glo ATP luminescence, 48 h; Potency, µM (highest dose often 46.1 µM), for inactives: top-dose activity, negative = less viability, hits mostly cytotoxic; hit rate 1.6% among 360,000; AID 686970, 2013;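 note: NT is the 2HG producing partner of a matched IDH1 knockdown line; potency is the fitted concentration of half-maximal effect; 0% = DMSO-treated cells and -100% = media-only wells without cells; nearly all actives have a fitted effect of over 55% in size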
#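 A 48-hour cytotoxicity screen used HT-1080-NT cells plated 2 hours before compound delivery. ATP-based CellTiter-Glo luminescence measured viability, normalized to DMSO and no-cell controls.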
# DT40 TDP1 CPT – qHTS for Inhibitors of human tyrosyl-DNA phosphodiesterase 1 (TDP1): qHTS in cells in presence of CPT | chicken DT40 Tdp1-/-;hTDP1 cells + 20 nM CPT, ATP luminescence, 48 h | Potency, µM (titrated, usually from 46.2 µM), inactives show top-dose activity change, negative = growth inhibition, usual class: inhibitors | hit rate 12% among 420,000 | AID 686979, 2013; note: potency is the fitted concentration of half-maximal effect; nearly all actives have a fitted effect of over 55% in size
#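 Cell growth measured by CellTiter-Glo luminescence after a minimum 48 h, 37 C compound exposure with 20 nM CPT in Tdp1-knockout DT40 cells stably expressing hTDP1, seeded 400/well; qHTS titration format.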
# IL-1B inflam inh – qHTS for Inhibitors of Inflammasome Signaling: IL-1-beta AlphaLISA Primary Screen. AID 743279, 2014. THP-1 LPS/ATP IL-1B secretion, AlphaLISA, 16 h; active compounds read low. hit rate 4.7% among 360,000. activity change, % at 57.5 µM; in the data active = activity change below about -50%; inconclusive = mostly about -30% to -49%
#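 THP-1 cells pretreated 1 hr with compounds (up to 57.5 uM final), then stimulated with LPS (250 ng/mL final) plus ATP (1.25 mM final); secreted IL-1B measured by AlphaLISA after 16 hr, decreased signal indicating inhibition.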
# TDP1 cell noCPT – qHTS for Inhibitors of human tyrosyl-DNA phosphodiesterase 1 (TDP1): qHTS in cells in absence of CPT; Potency, µM (highest dose often 46.2 µM), without a hit: at the top dose activity change, negative = growth inhibition, most hits filed as inhibitors; DT40 Tdp1-/- hTDP1 cells, no CPT, ATP luminescence, 48 h; hit rate 15% among 420,000; note: potency is the fitted concentration of half-maximal effect; nearly all actives have a fitted effect of over 55% in size
#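 Readout: luminescence from CellTiter-Glo after 30 min in the dark at RT. Cells: DT40 Tdp1-/- with stable hTDP1, 400/well. Exposure: compounds alone, ≥48 hr, 37 °C.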
# HT1080 IDH1KD tx – qHTS for induction of synthetic lethality in tumor cells producing 2HG: qHTS for the HT-1080-IDH1KD cell line; hit rate 2% among 360,000; Potency, µM (titrated, usually from 46.1 µM), for inactives: top-dose activity, negative = toxicity, usual class: cytotoxic; HT-1080 IDH1 knockdown viability, ATP luminescence, 48 h;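 note: potency is the fitted concentration of half-maximal effect; 0% = DMSO wells and -100% = cell-free medium wells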
#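 Using the IDH1-knockdown HT-1080 line run in the same batch and compound series as the NT line, viability after 48 h at 37 °C was determined by CellTiter-Glo luminescence and expressed as % activity.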
# The depositor's hits bear a star; i = inactive; ? = inconclusive; nt = not tested or not shown; [ ] = another dose, or the depositor's remark. Unless noted, calls come from the whole dose curve; as a rule, active = well fitted curve in the direction sought with a large enough effect; inconclusive = small, poorly fitted or top-dose-only effect, or another doubt; inactive = no such curve, though single readings can be large; an effect the other way counts as inactive or inconclusive. Unless noted, % is set by controls: 0 for no effect and ±100 for the full control effect.
SMILES,ELG1 DNA repair,HT1080-NT tox,DT40 TDP1 CPT,IL-1B inflam inh,TDP1 cell noCPT,HT1080 IDH1KD tx
Cc1c(C(=O)NCc2ccccc2)oc2ccc(S(=O)(=O)N3CCC(C)CC3)cc12,nt,nt,9.2µM*,nt,9.2µM*,nt
O=C1C(Cl)=C(NCCN2CCOCC2)C(=O)c2ccccc21,?,?,?,-96*,16µM*,18µM*
Cc1ccc2cc(CNC(C)CO)c(N3CCC(O)CC3)nc2c1 (stereo not given),nt,nt,1%[9.04 µM],nt,-7%,nt
Cc1c(NC(=O)C(C)OC(=O)c2ccc([N+](=O)[O-])s2)c(=O)n(-c2ccccc2)n1C (stereo not given),-25%,-12%,23µM*,34,16µM*,-3%
Cc1c2c(cc3c1[nH]c1ccccc13)C=NCC2,nt,-12%,?,-73*,23µM*,?
O=C(Nc1cc(S(=O)(=O)N2CCOCC2)ccc1-n1cncn1)c1ccc(Cl)cc1,-11%,-6%,?,?,29µM*,17%
COc1ccccc1N1CCN(c2ccc3c(c2)S(=O)(=O)c2cccc(C(=O)NCc4ccc(F)cc4)c2C3=O)CC1,nt,-4%,?,-6,2.6µM*,-1%
CC(=O)c1cccc(NC(=O)c2cccc3c(-c4cnn(C)c4)coc23)c1,nt,10%,13µM*,-81*,21µM*,18%
Cc1ccc(C)c(N2CCN(S(=O)(=O)c3cn(C)cn3)CC2)c1,6%,-9%,-3%,5,-12%,-4%
Cc1ccc(/C=C2\CCOC2=O)cc1,?,25%,-5%,?,-13%,17%
CCOC(=O)c1ccccc1NC(=O)Cc1ccc(S(=O)(=O)N2CCCC2)s1,26µM*,-1%,?,-18,?,-4%
Fc1ccc(-c2ccnc(=S)[nH]2)cc1,?,7%,21µM*,0,?,-5%
COc1ccc(C(C(=O)NC2CCCC2)N(C(=O)c2snc(-c3ccc(F)cc3)c2N)c2ccc(OC)cc2)cc1 (stereo not given),-4%,-17%,8.2µM*,-2,3.7µM*,3%
O=C(Nc1nn[nH]n1)c1cc(-c2ccc(Cl)c(Cl)c2Cl)nc2ccccc12,-19%,0%,2%,2,1%,0%
Cc1cc(C)c(Cn2c(=O)[nH][nH]c2=O)cc1Cn1c(=O)[nH][nH]c1=O,nt,0%,1%,-5,-4%,0%
CC(OC(=O)c1ccc([N+](=O)[O-])s1)C(=O)NC1CCCCC1C (stereo not given),7%,-4%,23µM*,11,?,-9%
Cc1ccc2c(c1)c(=O)c(C(=O)c1ccc3c(c1)OCO3)cn2Cc1ccc(Cl)cc1,nt,nt,?,nt,16µM*,nt
COC(=O)[C@@]12CCCCN1[C@H](c1ccc(-c3ccc(C(C)=O)cc3)cc1)[C@H]1C(=O)N(C)C(=O)[C@H]12,?,4%,12µM*,-8,15µM*,10%
N=c1ccn(Cc2ccc(Cl)cc2)cc1,5.2µM*,-17%,5.2µM*,-22,3.7µM*,-23%
Cc1cccc(OCC(=O)OC(C)CN2CCCCC2)c1 (stereo not given),2%,-1%,-22%,31,9%,0%
Cc1cc(CNC(=O)c2cccc3c2C(=O)c2ccc(-c4ccc(F)cc4OCc4ccccc4)cc2S3(=O)=O)c(C(F)(F)F)o1,?,-10%,?,17,12µM*,-14%
CCN1CCc2c(OCc3ccccc3)cccc2C1=O,?,13%,-18%,?,?,12%
O=C(c1ccc(Br)o1)N1CCN(c2ccc3nnc(-c4ccc(F)cc4)n3n2)CC1,?,-12%,?,-3,18µM*,-1%
CC1CCCC(C)N1C(=O)COC(=O)c1cc(F)c(F)cc1Cl (stereo not given),0%,9%,-5%,-3,8%,11%
Cn1cnnc1SCC(=O)Nc1ccc2nc(SCc3ccccc3)sc2c1,?,0%,?,-23,?,-10%
SMILES,ELG1 DNA repair,HT1080-NT tox,DT40 TDP1 CPT,IL-1B inflam inh,TDP1 cell noCPT,HT1080 IDH1KD tx
Cc1noc(C)c1COC(=O)c1cc(F)c(F)cc1Cl,25%,3%,-3%,-2,-3%,8%
CCn1c(-c2ccccc2F)nc2cc(NC(C)=O)cc(C(=O)NCc3ncc(C)[nH]3)c21,nt,nt,19%,nt,-16%,nt
O=[N+]([O-])c1ccc(N2CCN(c3ccccc3)CC2)cc1,3%,-1%,-19%,?,-17%,8%
COc1ccccc1NS(=O)(=O)c1cc(NC(=O)Cc2n[nH]c(=O)c3ccccc23)ccc1Cl,23µM*,-5%,?,?,?,-6%
Cc1ccccc1C(=O)Nc1ccc(-c2nc3ccc(C(=O)c4ccccc4)cc3[nH]2)cc1,?,-22%,9.2µM*,25,5.2µM*,?
CC(C)=CC(=O)N1CCC(N2CCC(C(=O)NCC3CCCO3)CC2)CC1 (stereo not given),16%,11%,-3%,18,-6%,7%
CCN1CCN(c2ccc(Cl)cc2NC(=O)c2ccco2)CC1,-9%,-20%,?,-62*,?,-9%
COc1ccc(Cl)c(Cn2c(NCc3ccccn3)nc3c2c(=O)n(C)c(=O)n3C)c1,-8%,-18%,?,-3,15µM*,-11%
O=C(N/N=C/c1ccccc1)C(O)c1ccccc1 (stereo not given),-2%,-8%,-10%,14,10%,-12%
Cn1c(=O)c2c(nc(CN3CCN(c4ccccc4)CC3)n2Cc2ccccc2Cl)n(C)c1=O,?,5%,?,24,15µM*,0%
COc1ccccc1-c1cc(C(F)(F)F)nc(NCc2cccs2)n1,16%,-1%,?,0,?,7%
O=c1cc(CSc2ccccc2)nc(-c2ccncc2)[nH]1,-4%,5%,14%,-7,-12%,21%
O=C(Cn1c(SCc2cccc(F)c2)nc2cccnc21)Nc1ccc(F)c(Cl)c1,nt,nt,26µM*,nt,15µM*,nt
